Out of some 380,000 compounds screened, about 4,000 (1.1%) were called active. Not shown: some 3% with an inconclusive outcome. The call rests on the fitted dose curve; in most records, active means well fitted activation curve with a large enough effect; inconclusive means small, poorly fitted or top-dose-only effect; inactive means no such curve, though single readings can be large or run the other way. The list comes from a sample in which actives are over-represented; it also holds similar structures and randomly drawn compounds.
test: qHTS Assay to Identify Small Molecule Activators of BRCA1 Expression; conditions: MCF7-BRCA1-FFLuc reporter, luminescence, 48 h; series mostly up to 46.1 µM; further: nearly all actives have a fitted effect of over 80% in size
Procedure, shortened: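 Reporter cells (MCF7, BRCA1 promoter-firefly luciferase) received library compounds across a concentration series for 48 h. End-point luminescence was measured and concentration-effect curves derived after normalization.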
Potency means the concentration at half of the fitted maximal effect.

Potency, active:
c1csc(-c2nc(-c3ccncc3)no2)c1 4.47 µM
Cc1ccc2nc(-c3cccc(Br)c3)cc(C(=O)Nn3cnnc3)c2c1 10 µM
O=C(Cn1ncc(N2CCCC2)c(Br)c1=O)c1ccc(Cl)cc1 1.41 µM
COc1ccc(-n2cnc3cc(NCc4ccco4)ccc32)cc1 8.91 µM
COc1ccc(C(=O)Nc2ccc(F)cc2F)cc1 6.31 µM
COCn1c(COc2ccccc2)nc2ccccc21 12.6 µM
Cc1cc2nc(SCCN3CCOCC3)[nH]c2cc1C 4.47 µM
CC(C)CNC(=O)C(=O)Nc1ccc(N(C)C)cc1 2.24 µM
Cc1cccc2nc(CNc3ccc(F)cc3)cn12 12.6 µM
c1ccc(CCN2CN=C(Nc3nc4ccccc4o3)NC2)cc1 7.94 µM
Cc1ccc(O)c(NC(=O)c2cc(-c3ccco3)on2)c1 5.62 µM
CSCCNC(=O)c1ccc2nc(Cc3ccccc3F)oc2c1 12.6 µM
O=c1c(-c2ccccc2)coc2cc(O)ccc12 12.6 µM
Cc1ccc(NC(=O)c2csc3c2CCCC3)cc1 12.6 µM
COC(=O)c1ccc(CSc2nncn2C)cc1 10 µM
O=C(O)c1ccccc1CSc1nc2ccccc2s1 5.62 µM
O=C(Nc1ccc(C(=O)NCc2ccccc2Cl)cc1)C1=CSCCO1 11.2 µM
Cc1ccc(NC(=O)Nc2cccnc2)cc1 12.6 µM
CC(C)CNC(=S)NC(=O)c1ccc(Cl)cc1 10 µM
Cc1ccc(-n2c(SCC(=O)N3CCC(C(=O)O)CC3)nc3ccccc3c2=O)cc1C 4.47 µM
CN1C(=O)/C(=C/C=C2\SCCN2C)OC1=S 5.62 µM
CC(=O)Nc1ccc(C=Cc2ccc([N+](=O)[O-])cc2)cc1 1.78 µM
COc1cccc(OCc2cc(C(=O)N3CCN(C(=O)c4ccco4)CC3)no2)c1 11.2 µM
CCC(CC)c1nnc(NC(=O)C2=COCCO2)s1 10 µM

Potency, inactive:
Cc1ccccc1OCCSc1nc2ccc(NC(=O)c3ccco3)cc2s1
S=C(NCc1ccco1)Nc1ccc2c(c1)OCCO2
COC(=O)c1ccccc1NS(=O)(=O)c1ccc2c(c1)CCCN2C(C)=O
Cc1nn(C)cc1C(=O)NNC(=S)Nc1ccc(Cl)cc1
CCc1c(O)nc(SCC(=O)N2CCCCC2)n(-c2ccccc2C)c1=O
Cc1cccc(NC(=O)c2nnn(CC(=O)Nc3ccc(C(C)C)cc3)c2N)c1C
C/C(=N/NS(=O)(=O)c1ccccc1)c1ccc(NC(=O)C(F)(F)F)cc1
CCOC(=O)c1cccc(NC(=O)c2cc(S(=O)(=O)N3CCCC(C)C3)cn2C)c1 (stereo not drawn)
O=C(c1cnn(-c2ccc(F)cc2)c1-n1cccc1)N1CCN(c2ccc(F)cc2)CC1
CC1CCN(c2ccc(C(=O)Nc3nnc(C4CC4)s3)cc2[N+](=O)[O-])CC1
CC(C)=C1SC(N2CCN(c3ccc(C)c(Cl)c3)CC2)=NC1=O
CCOc1ccc(N2CC(C(=O)NCc3ccccn3)CC2=O)cc1 (stereo not drawn)
Brc1ccccc1C1N=C(c2ccccc2)NO1 (stereo not drawn)
OCC(O)C(O)C(O)C(O)C=Nc1ccc(/C=C/c2ccnc3ccccc23)cc1 (stereo not drawn)
CC(=O)N1c2ccc(S(=O)(=O)N3CCCCCC3)cc2CC1C(=O)NCc1ccccc1C (stereo not drawn)
COC(=O)[C@H](Cc1ccccc1)NC(=O)Nc1ccc(S(N)(=O)=O)cc1
COc1ccccc1CNC(=O)CCCCn1c(=O)c2ccccc2n(CC(=O)Nc2cc(Cl)ccc2C)c1=O
NS(=O)(=O)c1ccc(NC(=O)CSc2nnc3c(n2)[nH]c2ccccc23)cc1
CCc1ccc(NC(=O)Cn2ncn3c(cc4ccccc43)c2=O)cc1
Cn1c(=O)c2sccc2n2c(CCC(=O)NCc3ccccc3Cl)nnc12
O=C(CSc1ccccc1)Nc1nnc(/C=C/c2ccccc2)s1
O=C(Nc1ccc2c(c1)OCCO2)C(C1CC1)N1CCC(Cc2ccccc2)CC1 (stereo not drawn)
COC(=O)c1c(NC(=O)CCCOc2ccccc2)sc2c1CCC(C)C2 (stereo not drawn)
C/C(=N\NC(=O)c1cccc([N+](=O)[O-])c1)c1cccnc1
COc1ccccc1NC(=O)Cn1cnc2ccc(S(=O)(=O)N3CCC(C)CC3)cc2c1=O
COc1ccc(/C=C/c2ccccn2)cc1OC
O=C(NCc1ccccc1)C1CCN(S(=O)(=O)c2ccc3[nH]c(=O)ccc3c2)CC1
Cc1cc(C)cc(-n2c(SCC(=O)NCC3CCCO3)nc3c([nH]c4ccccc43)c2=O)c1 (stereo not drawn)
COC(=O)CC1Oc2ccccc2-n2cc(-c3ccccc3)nc21 (stereo not drawn)
COc1ccc2c(c1OC)C(=O)N(c1ncn[nH]1)C2
CCOc1cc(NC(=O)Nc2ccccc2)c(OCC)cc1NC(=O)CC
O=C1c2ccccc2C(=O)N1c1ccc(S(=O)(=O)N2CCOCC2)c2ccccc12
O=C(COC(=O)c1ccccc1C(=O)c1ccccc1)c1ccco1
O=C(CCNC(=O)c1ccccc1)NN=Cc1ccc(Br)o1
Cc1nn(C(=O)c2c(F)cccc2F)c(C)c1S(=O)(=O)N1CCOCC1
CCOC(=O)c1c(NC(=O)C2CC=CCC2C(=O)O)sc(C)c1CC (stereo not drawn)
Cc1c2cnn(-c3ccccc3)c(=O)c2c(C)n1C(C)C(=O)Nc1ccc(Br)cc1F (stereo not drawn)
CC(=O)c1cccc(NC(=O)[C@@H](NC(N)=O)C(C)C)c1
O=C1O/C(=C\c2ccc(O)cc2)C(O)=C1c1ccc(O)cc1
COc1ccc(CCn2c3c(c(=O)[nH]c2=S)CN(C(C)C)CN3)cc1OC
COc1ccc2cc(-c3nc(Cl)c4c5c(sc4n3)CC(C)CC5)c(=O)oc2c1 (stereo not drawn)
Cn1cc([N+](=O)[O-])c(C(=O)Nc2ccc3c(c2)OCCO3)n1
CCn1cc(C(=O)N(C)Cc2ccccc2)c(=O)c2cc(S(=O)(=O)N3CCCCCC3)ccc21
COc1ccc(NC(=O)CSc2nnc(-c3nnn(-c4ccc(F)cc4)c3C)o2)cc1
CCCCn1nc(C(=O)N2CCc3ccccc32)c2ccccc2c1=O
COc1ccc(/C=C/c2ccnc3ccccc23)cc1OC
O=S(=O)(c1ccc(C2CCCCC2)cc1)N1CCN(c2ccc(Cl)c(Cl)c2)CC1
CC1CC(C)CN(c2oc(-c3ccc(OCc4ccc(Cl)cc4)cc3)nc2C#N)C1 (stereo not drawn)
CCn1cc2nc(SCc3ccccc3Cl)n(CCc3ccccc3)c(=O)c2n1
O=C(O)c1cccnc1NC1CCCC1
O=C(CSc1ncc(S(=O)(=O)c2ccc(Br)cc2)c(=O)[nH]1)Nc1ccc2c(c1)OCCO2
Cc1cccc(NC(=O)COc2ccc(Br)cc2C)n1
CCS(=O)(=O)N1CCc2cc(C(=O)N3CCN(c4ccccc4OC)CC3)ccc21
CCN(CC)S(=O)(=O)c1ccc2c(c1)nc(CN(C)C(=O)Nc1ccc(Cl)cc1)n2C
CCOC(=O)c1c(C)[nH]c(C)c1S(=O)(=O)N1CCC(C(=O)Nc2ccc(C)c(Cl)c2)CC1
Cc1nc(COc2cccc(Cl)c2)sc1C(=O)/C=C/N(C)C
Cc1snc(SCc2c(F)cccc2Cl)c1C#N
CCOC(=O)c1c(C)[nH]c(C)c1S(=O)(=O)N(C)CC(=O)N1CCN(c2ccccc2)CC1
CC(C)CNC(=S)NNC(=O)c1ccccc1OC(F)F
CC(C)(C)NC(=O)CSc1nc(-c2ccc(F)cc2)cc(C(F)(F)F)n1
COc1cc(OC)c(C(=O)NNC(=O)c2ccccc2-n2cccc2)cc1OC
COc1ccc(S(=O)(=O)N(C)C)cc1NC(=O)COC(=O)c1n[nH]c2ccccc12
O=C(NCCN1CCCC(O)C1)c1cc(COc2c(F)cccc2F)on1 (stereo not drawn)
CC(C)c1ccc(NC(=O)Cn2c3ncccc3c(=O)n2-c2ccccc2)cc1
NC(=O)Nc1ccc(/C=C/c2ccnc3ccccc23)cc1
CC(=O)c1cc2c(cc1N)OCO2
Cc1ccc(NC(=O)CN2C(=O)CC(C)Sc3ccccc32)c(C)c1 (stereo not drawn)
CN(CCOc1ccccc1)C(=O)c1cc(COc2c(F)cccc2F)on1
CCC(C)(C)NC(=O)C(c1ccccn1)N(C(=O)c1csnn1)c1ccccc1 (stereo not drawn)
COc1ccc2oc(-c3ccc(C)c(NC(=O)c4sc5ccccc5c4Cl)c3)nc2c1
O=C(NCCCn1ccnc1)c1cc2c(s1)CCCC2
C/C(=N\NC(=O)c1cccnc1)c1ccc(-n2ccnc2)cc1
COc1ccc(Nc2nc(NCc3ccco3)nc(N/N=C/c3ccccc3Cl)n2)cc1
Cc1ccc(Cl)cc1N1CCN(C(=O)CN2C(=O)COc3ccc(S(=O)(=O)N4CCOCC4)cc32)CC1
CN(C)S(=O)(=O)c1cc(C(=O)Nc2ccn(C)n2)c(Cl)cc1Cl
O=C(CSc1nc2ccccc2c(=O)n1-c1ccccc1F)N1CCOCC1
O=C(Nc1ccc(Cl)cc1)Nc1ccc(Oc2cccnc2)nc1
O=C(CN1CCC(NC(=O)Nc2ccccc2)CC1)Nc1cccc([N+](=O)[O-])c1
COc1ccc(C2NC(=O)N(C)C3=C2C(=O)N(c2ccc(C(=O)O)cc2)C3)cc1 (stereo not drawn)
CCCCN1CC(c2nc3ccccc3n2CCCCOc2ccc(C)cc2C)CC1=O (stereo not drawn)
O=C(NCc1cccnc1)c1nc(-c2cccs2)no1
CCN(C(=O)CSc1nnc(-c2ccncc2)o1)c1ccccc1
S=C(Nc1ccc2c(c1)OCO2)N1CCCC1
Cc1ccc(-c2nc3ccccn3c2Nc2ccc(F)cc2)o1
